Only some compounds are listed: those with a hit (about 7.5% of all), similar ones and a draw of the others.
Luc counter = Counterscreen for Luciferase (Kinase-Glo TM) Inhibition; Luciferin 4-monooxygenase (Photuris pensylvanica), Q27757; Kinase-Glo luciferase, ATP luminescence, 8 min; Potency, µM (titrated, usually from 38.3 µM), for the others: at the top dose activity change, negative = inhibition, usual class: inhibitors; actives 0.28% (n = 200,000); AID 1379, 2008; further: on the % scale 0 is the no-effect control and ±100 the full control effect; nearly all actives have a fitted effect of over 60% in size
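Luminescence was the read-out, taken after 8-minute incubation at ambient temperature. Luciferase turned over luciferin with 10 uM ATP in imidazole pH 7.2 buffer containing KCl, MgCl2, Tween 20 and BSA.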
FLuc counter = qHTS profiling assay for firefly luciferase inhibitor/activator using purifed enzyme and Km concentrations of substrates (counterscreen for miR-21 project); Potency, µM (top dose mostly 57.5 µM), for inactives: top-dose activity change, negative = inhibition, hits mostly inhibitors; AID 588342, 2011; Luciferin 4-monooxygenase (Photinus pyralis), P08659; purified FLuc, Km substrates, luminescence inhibition; actives 6.9% (n = 360,000);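 further: plate controls were vehicle for no effect and reference inhibitor for full effect; nearly all actives have a fitted effect of over 55% in size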
Target sequence (P08659 whole entry, looked up): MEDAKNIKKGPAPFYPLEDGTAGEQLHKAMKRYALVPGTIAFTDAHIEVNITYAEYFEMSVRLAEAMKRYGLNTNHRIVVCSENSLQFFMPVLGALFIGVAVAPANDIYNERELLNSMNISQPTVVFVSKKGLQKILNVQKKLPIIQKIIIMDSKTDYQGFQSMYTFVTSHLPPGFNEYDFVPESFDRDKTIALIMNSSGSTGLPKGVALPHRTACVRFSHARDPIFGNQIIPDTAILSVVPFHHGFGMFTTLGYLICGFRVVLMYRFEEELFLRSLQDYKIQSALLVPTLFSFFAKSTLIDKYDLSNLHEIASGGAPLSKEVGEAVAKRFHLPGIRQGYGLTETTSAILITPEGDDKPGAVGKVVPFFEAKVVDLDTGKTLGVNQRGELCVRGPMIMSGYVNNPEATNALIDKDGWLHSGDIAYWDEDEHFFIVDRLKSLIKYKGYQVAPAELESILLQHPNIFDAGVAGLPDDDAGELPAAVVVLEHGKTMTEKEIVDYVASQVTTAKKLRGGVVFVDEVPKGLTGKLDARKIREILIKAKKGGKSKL
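Purified P. pyralis luciferase, 10 nM final, with Km-level 10 uM D-luciferin and 10 uM ATP in 50 mM Tris acetate pH 7.5, 10 mM Mg acetate, 0.01% Tween-20, 0.05% BSA; 6-point qHTS titration about 60 µM downward; luminescence read.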
Rab9 promoter act = qHTS Assay for Rab9 Promoter Activators | Potency, µM (titrated, usually from 9.22 µM), for the others: top-dose activation, negative = inhibition, most hits filed as activators | AID 485297, 2010 | Huh7 Rab9 promoter-luciferase reporter, luminescence, 24 h | actives 2.8% (n = 320,000); further: % of control where 0% means no effect; nearly all actives have a fitted effect of over 60% in size
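Huh7 cells stably carrying a Rab9 promoter-luciferase reporter, 1500 cells per well in OP-MEM I with 10% FBS, treated with compound 24 hours at 37C. Luciferase activity read by luminescence after 10 minutes with Amplite reagent.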
SMN2 splice enh = qHTS Assay for Enhancers of SMN2 Splice Variant Expression | HEK293 SMN2-luciferase splicing reporter, luminescence, 30-36 h | Potency, µM (top dose mostly 46.1 µM), without a hit: top-dose activity change, positive = activation, actives largely listed as activators | actives 2.8% (n = 210,000); further: % of control where 0% means no effect; nearly all actives have a fitted effect of over 55% in size
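HEK293 cells carry an SMN2 […]–luciferase reporter in which exon 7 inclusion puts luciferase in frame. Cells were plated 10-12 h before compound addition, then incubated 30-36 h at 37C. ONE-Glo luminescence was read; sodium butyrate at 4.5 mM final served as control.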
ELG1 genotox = qHTS screen for small molecules that induce genotoxicity in human embryonic kidney (HEK293T) cells expressing luciferase-tagged ELG1; HEK293T ELG1-luciferase reporter, luminescence, 16 h; Potency, µM (highest dose often 46 µM), for the others: at the highest dose activity change, positive = activation, usual class: activators; actives 1.3% (n = 330,000); further: % of control where 0% means no effect; nearly all actives have a fitted effect of over 60% in size
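Step 1: seed 2,000 HEK293T ELG1-luciferase cells per well. Step 2: add compound or DMSO, incubate 16 hr at 37 °C. Step 3: ONE-Glo, 30 min at room temperature, read luminescence.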
NPC1 prom act = qHTS Assay for NPC1 Promoter Activators; Huh7 NPC1 promoter luciferase reporter, 24 h; AID 485313, 2010; Potency, µM (doses to about 9.22 µM), inactives show at the top dose activation, usual class: activators; actives 2.4% (n = 320,000); further: % of control where 0% means no effect; nearly all actives have a fitted effect of over 60% in size
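Readout is luciferase luminescence, reflecting NPC1 promoter activation in stably transfected Huh7 cells after 24 h compound exposure at 37 °C in reduced-serum medium with 10% FBS.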
Active calls of the source: *; ? = inconclusive; nt = not tested or not shown; [ ] = remark or other dose. The call rests on the fitted dose curve; in most records, active means well fitted curve in the direction sought with a large enough effect; inconclusive means small, poorly fitted or top-dose-only effect, or another doubt; inactive means no such curve, though single readings can be large; an effect the other way counts as inactive or inconclusive. Potency means the concentration at half of the fitted maximal effect.

SMILES	Luc counter	FLuc counter	Rab9 promoter act	SMN2 splice enh	ELG1 genotox	NPC1 prom act
O=C(CCS(=O)(=O)c1cccc2nonc12)Nc1ccc(Br)cc1	nt	1%	-1%	nt	-6%	5%
Cc1ccsc1C(=O)NNC(=O)C1C2C=CC(C2)C1C(=O)O (stereo not given)	-5%	24µM*	8%	7%	?	3%
O=C(CSc1ncccn1)NCc1ccccc1Cl	-3%	27µM*	1.4µM*	13µM*	18µM*	4µM*
O=C(Nc1cccc(NC(=O)c2ccccc2Cl)c1)c1ccc([N+](=O)[O-])o1	nt	21µM*	4%	nt	-20%	-16%
COc1ccc2c(=O)c(-c3ccc(OC)c(OC)c3)coc2c1	nt	7.6µM*	?	nt	?	?
O=c1c(/C=N/OCc2ccc(Cl)cc2Cl)c[nH]n1-c1cccc(Cl)n1	1%	11µM*	7%	-15%	-5%	2%
CC(=O)N1CCN(C(=S)c2ccc(-c3ccc(Cl)cc3)o2)CC1	nt	?	-1%	nt	0%	0%
CCOc1ccc(OCc2cccc(C(=O)N3CCOCC3)c2)cc1	-10%	0.3µM*	0.089µM*	0.35µM*	0.13µM*	0.089µM*
O=C(COc1ccccc1)Nc1nnc(-c2ccc(F)cc2)o1	nt	0%	-3%	nt	-9%	-3%
Cc1ccc2nc(COc3ccc(Cl)cc3)cc(=O)n2c1	3%	?	1.3µM*	13µM*	23%	3.5µM*
O=C(/C=C/c1ccc(O)c(O)c1)OCCc1ccccc1	-4%	nt	-25%[46.1 µM]	16µM*	nt	-8%[46.1 µM]
CC1=NN(c2ccccc2)C(=O)/C1=C/c1ccc[nH]1	2%	17µM*	3%	10µM*	?	16%
Cc1csc(SCC(=O)Nc2ccc3c(c2)OCCO3)n1	0%	21µM*	?	?	?	25%
CC(=O)Nc1cccc(NC(=O)CSc2nnc(NC(=O)c3ccco3)s2)c1	nt	19µM*	23%	nt	15%	-4%
O=c1oc(-c2ccco2)nc2ccccc12	7%	?	3%	9%	1%	-11%
N#Cc1ccc(NC(=O)COCc2cc(-c3ccco3)on2)cc1	nt	-6%	nt	nt	nt	nt
COCC(=O)N(CCc1ccc(OC)c(OC)c1)Cc1cc2cc(C)ccc2nc1Cl	1%	-7%	-10%	-45%	-11%	-3%
Cc1ccc(C)c(NC(=O)CCC(=O)N/N=C/c2ccc3c(c2)OCO3)c1	-14%	11µM*	-2%	nt	2%	0%
COc1cccc(/C=N/Nc2ncnc(Cl)c2N)c1O	-5%	9.5µM*	-24%	nt	13µM*	-15%
O=C(N/N=C/c1ccccn1)c1cc(-c2ccc(Br)cc2)nc2ccccc12	nt	5.4µM*	-3%	nt	?	-4%
Clc1ccc2nc(-c3ccc(N4CCOCC4)cc3)c(Nc3ccccc3)n2c1	nt	?	nt	2%	nt	nt
C=CCn1c(SCc2ccc(C(=O)Nc3ccccc3)cc2)nnc1-c1ccccc1	-3%	13µM*	10%	-14%	-7%	13%
CCN(Cc1ccc(Cl)s1)C(=O)c1cccc(OCc2c(C)noc2C)c1	nt	nt	nt	nt	0%	nt
COc1ccccc1C(=O)COC(=O)c1ccccc1O	-1%	21µM*	13%	5%	16%	-11%
CCc1cccc2c(-c3ccccc3)nc(SCC(=O)Nc3ccccc3)nc12	nt	-1%	nt	-7%	nt	nt
SMILES	Luc counter	FLuc counter	Rab9 promoter act	SMN2 splice enh	ELG1 genotox	NPC1 prom act
COc1cc(C2CC(=O)N(c3ccc(C)cc3)C(=O)C2)cc(OC)c1OC	nt	0%	-23%	nt	?	-34%
O=C(/C=C/c1ccc(F)cc1)N1CCc2ccccc2C1	nt	11µM*	2.5µM*	nt	17%	?
O=C(Nc1nc(-c2cccs2)c(-c2ccccc2)s1)c1ccco1	-3%	-3%	5%	-9%	4%	-8%
COc1ccccc1/C=N/Nc1nncc2ccccc12	-21%	9.5µM*	3.5µM*	10µM*	?	?
Cc1cnc(C(=O)NCc2ccc(F)cc2)cn1	nt	-1%	9%	nt	2%	1%
CCc1ncc(CN2CCC(C(=O)Nc3cccc(-c4cscn4)c3)CC2)cn1	nt	1%	-7%	nt	-14%	-2%
CC1CCN(c2nnc(-n3cccc3CNc3cccc(F)c3)s2)CC1	nt	-18%	nt	nt	nt	nt
COC(=O)N/N=C/c1cc(C)n(-c2ccc(F)cc2)c1C	-2%	24µM*	21%	28%	?	0%
CC(=O)c1ccc(NC(=O)c2cc3nc4c(c(C(F)(F)F)n3n2)CCCC4)cc1	2%	?	?	20%	11%	23%
Cn1nc(-c2ccccc2F)c2cc(C(=O)NCc3ccccc3Cl)sc21	nt	-7%	nt	6%	nt	nt
Cc1ccc(-c2csc(N=C(N)N)n2)cc1	nt	15µM*	?	nt	14%	?
CC(OC(=O)C1CC1)C(=O)Nc1cc(C(F)(F)F)ccc1Cl (stereo not given)	0%	4%	1%	-3%	0%	0%
O=C(Nc1cccc(-c2nn[nH]n2)c1)c1ccc(Br)s1	nt	12µM*	27%	nt	-1%	1%
COc1ccc(C2Nc3ccccc3C(=O)N2NS(=O)(=O)c2ccccc2)cc1OC (stereo not given)	6%	2%	4%	4%	-2%	-5%
O=C(Nc1ccc(C(F)(F)F)cc1)C(Cc1ccccc1)n1cccc1 (stereo not given)	nt	-4%	nt	-18%	nt	nt
Cc1ccc(C(=O)N[C@@H](Cc2ccccc2)C(=O)N2CCC3(CC2)NCCc2[nH]cnc23)cc1C	nt	-19%	1%	nt	-4%	0%
O=C(/C=C/c1ccc2c(c1)OCCO2)N1CCN(c2ccc(F)cc2)CC1	nt	24µM*	-2%	nt	-4%	-3%
COC(=O)Cc1ccc(NC(=S)NCCO)cc1	nt	-1%	-4%	nt	-5%	-2%
CC(=O)Oc1ccc(/C=C2\N=C(C3CCCCC3)OC2=O)cc1	2%	17µM*	-4%	4%	0%	0%
Cc1cc(C(=O)COC(=O)c2ccc(O)cc2O)c(C)n1-c1ccccc1	nt	2.1µM*	?	nt	?	?
CNc1nnc(-c2ccc(OC)cc2)s1	-15%	12µM*	3.2µM*	13µM*	16µM*	2.8µM*
COc1cc(/C=N\Nc2nc(-c3ccc(C)cc3)c(NC(C)=O)s2)ccc1O	nt	?	0%	nt	2%	-3%

Source: PubChem (National Center for Advancing Translational Sciences (NCATS))
